Measured values reported in PubChem BioAssay (EPA / NIEHS).
Activity calls are given as the source filed them. How the source made its calls: active means hit-call score of the fitted dose curve at least 0.9, where 1 is the maximum; inactive means score below 0.9.

Experiments:
[1] = ATG_M_32_CIS: Attagene CIS-FACTORIAL HepG2 Assay for M32 Transcription Factor (Internal Marker) (AID 2282949); details: HepG2 Attagene cis-factorial M32 reporter, mRNA; actives raise or lower the signal;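 further: background control marker of the multiplexed CIS panel rather than a real target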
In short: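 Following 24 h chemical exposure of HepG2 cells transiently expressing cis-promoter reporter constructs, reporter transcript levels were determined by RT-PCR with fluorescent labelling and capillary electrophoresis, then fitted bidirectionally against DMSO.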

[2] = ATG_M_06_CIS: Attagene CIS-FACTORIAL HepG2 Assay for M06 Transcription Factor (Internal Marker) (AID 2282950); details: HepG2 Attagene CIS-FACTORIAL M06 internal marker reporter; actives raise or lower the signal
In short: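 Measured 24 h post-dosing in transiently transfected HepG2 cells, this internal-marker endpoint reports reporter mRNA via RT-PCR with fluorescent primer extension and capillary electrophoresis. DMSO served as negative control and baseline for bidirectional fitting.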

[3] = target: Hypoxia-inducible factor 1-alpha (Homo sapiens) (UniProt Q16665); test: ATG_HIF1a_CIS: Attagene CIS-FACTORIAL HepG2 Assay for human Hypoxia Inducible Factor 1 (HIF1A) (AID 2282951); details: HepG2 Attagene cis-factorial HIF1a reporter transcription; actives raise or lower the signal
Chain of Hypoxia-inducible factor 1-alpha (Homo sapiens) (Q16665 whole entry, looked up): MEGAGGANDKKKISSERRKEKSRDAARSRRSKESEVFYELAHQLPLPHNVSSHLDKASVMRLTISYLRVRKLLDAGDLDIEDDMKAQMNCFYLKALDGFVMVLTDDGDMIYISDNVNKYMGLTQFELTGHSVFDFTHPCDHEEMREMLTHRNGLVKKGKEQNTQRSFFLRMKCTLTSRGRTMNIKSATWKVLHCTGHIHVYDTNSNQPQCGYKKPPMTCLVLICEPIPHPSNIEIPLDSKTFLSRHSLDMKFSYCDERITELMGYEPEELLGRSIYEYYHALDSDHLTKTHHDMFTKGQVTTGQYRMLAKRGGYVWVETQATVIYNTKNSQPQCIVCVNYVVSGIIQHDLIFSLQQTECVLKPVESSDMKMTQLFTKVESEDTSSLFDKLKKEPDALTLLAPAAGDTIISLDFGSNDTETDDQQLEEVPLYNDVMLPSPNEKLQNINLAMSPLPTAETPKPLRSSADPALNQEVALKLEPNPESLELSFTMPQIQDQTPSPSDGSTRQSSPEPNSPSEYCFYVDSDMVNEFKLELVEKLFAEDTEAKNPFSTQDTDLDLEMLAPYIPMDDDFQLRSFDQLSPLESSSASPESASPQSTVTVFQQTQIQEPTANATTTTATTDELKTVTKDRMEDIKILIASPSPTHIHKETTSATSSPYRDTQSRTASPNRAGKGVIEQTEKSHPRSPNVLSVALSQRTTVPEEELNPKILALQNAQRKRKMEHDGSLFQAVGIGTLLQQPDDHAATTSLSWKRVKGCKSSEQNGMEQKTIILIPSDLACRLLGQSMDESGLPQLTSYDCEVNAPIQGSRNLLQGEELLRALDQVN
In short: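 Dosed 24 h, transfected HepG2 cells yielded total RNA whose reporter transcripts were RT-PCR-amplified and sized by capillary electrophoresis using fluorescent labelling; DMSO defined baseline, with gain and loss of signal both fitted.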

[4] = target: Hepatocyte nuclear factor 6 (Homo sapiens) (UniProt Q9UBC0); test: ATG_HNF6_CIS: Attagene CIS-FACTORIAL HepG2 Assay for human Hepatocyte Nuclear Factor 6 (HNF6) (AID 2282952); details: HepG2 Attagene cis-factorial HNF6 reporter transcription; actives raise or lower the signal
Chain of Hepatocyte nuclear factor 6 (Homo sapiens) (Q9UBC0 whole entry, looked up): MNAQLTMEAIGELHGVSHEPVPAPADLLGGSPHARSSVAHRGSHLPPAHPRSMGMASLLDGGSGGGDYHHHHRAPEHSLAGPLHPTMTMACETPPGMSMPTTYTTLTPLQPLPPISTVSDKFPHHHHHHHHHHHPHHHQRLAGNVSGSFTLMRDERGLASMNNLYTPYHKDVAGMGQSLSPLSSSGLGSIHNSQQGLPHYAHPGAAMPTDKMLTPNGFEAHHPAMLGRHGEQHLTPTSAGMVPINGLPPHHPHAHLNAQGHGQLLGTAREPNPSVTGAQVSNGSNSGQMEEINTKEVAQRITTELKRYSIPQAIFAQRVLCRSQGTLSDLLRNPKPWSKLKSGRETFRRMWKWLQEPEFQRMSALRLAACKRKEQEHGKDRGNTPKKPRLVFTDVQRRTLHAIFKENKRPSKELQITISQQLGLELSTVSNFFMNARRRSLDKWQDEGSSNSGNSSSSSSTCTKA
In short: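 Multiplexed mRNA reporter assay in transfected HepG2; 24 h dosing; RT-PCR plus capillary electrophoresis fluorescence; DMSO-referenced bidirectional curve fitting.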

[5] = ATG_MRE_CIS: Attagene CIS-FACTORIAL HepG2 Assay for human Metal Responsive Element (MRE) (AID 2282954); details: HepG2 MRE cis-reporter transcription, Attagene multiplex; actives raise or lower the signal
In short: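 HepG2 cells transiently transfected with multiple cis-element reporter units measure endogenous MTF1-driven transcription. After 24 h compound exposure, reporter mRNA is quantified by RT-PCR with 6-FAM labelling, HpaI digestion and capillary electrophoresis; bidirectional fits versus DMSO.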

[6] = ATG_PBREM_CIS: Attagene CIS-FACTORIAL HepG2 Assay for human Phenobarbital-responsive Enhancer Module (PBREM) (AID 2282955); details: HepG2 PBREM cis-reporter, Attagene multiplexed transcription; actives raise or lower the signal
In short: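 Transfected liver-derived HepG2 cells exposed 24 h; PBREM reporter transcript quantified via RT-PCR and capillary electrophoresis, with activity in either direction referenced to DMSO.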

[7] = target: Paired box protein Pax-6 (Homo sapiens) (UniProt P26367); test: ATG_Pax6_CIS: Attagene CIS-FACTORIAL HepG2 Assay for human Paired Box 6 (PAX6) (AID 2282956); details: HepG2 CIS-FACTORIAL PAX6 reporter transcription, RNA readout; actives raise or lower the signal
Chain of Paired box protein Pax-6 (Homo sapiens) (P26367 whole entry, looked up): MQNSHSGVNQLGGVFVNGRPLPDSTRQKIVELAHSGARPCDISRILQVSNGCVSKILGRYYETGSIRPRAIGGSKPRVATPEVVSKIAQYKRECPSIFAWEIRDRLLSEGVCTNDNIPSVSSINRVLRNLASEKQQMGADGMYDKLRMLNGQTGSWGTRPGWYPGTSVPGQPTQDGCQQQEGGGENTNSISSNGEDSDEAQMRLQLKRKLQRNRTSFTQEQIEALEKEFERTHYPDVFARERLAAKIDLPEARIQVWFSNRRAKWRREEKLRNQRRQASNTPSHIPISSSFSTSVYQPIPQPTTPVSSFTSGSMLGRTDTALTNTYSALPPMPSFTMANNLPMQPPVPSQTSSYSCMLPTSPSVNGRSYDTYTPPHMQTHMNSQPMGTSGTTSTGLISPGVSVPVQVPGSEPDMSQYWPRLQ
In short: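 HepG2 cells transiently transfected with multiplexed cis-promoter reporter units (endogenous TF activity) were dosed for 24 h. Reporter mRNA was quantified by RT-PCR, 6-FAM labeling, HpaI digestion and capillary electrophoresis; bidirectional fitting versus DMSO baseline.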

[8] = ATG_PPRE_CIS: Attagene CIS-FACTORIAL HepG2 Assay for human Peroxisome Proliferator-activated Response Element (PPRE) (AID 2282958); details: HepG2 PPRE cis-element reporter, Attagene transcription factor profiling; actives raise or lower the signal
In short: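 Measured endpoint: PPRE-controlled reporter mRNA, detected by RT-PCR and capillary electrophoresis fluorescence, from transiently transfected HepG2 cells 24 h after dosing. Curves fitted in both directions using DMSO baseline.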

[9] = ATG_RORE_CIS: Attagene CIS-FACTORIAL HepG2 Assay for human RAR-related Orphan Receptor Element (RORE) (AID 2282959); details: HepG2 Attagene cis-factorial RORE reporter, mRNA; actives raise or lower the signal
In short: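 Transiently transfected HepG2 reporter cells were treated 24 h. Reporter transcripts were detected by RT-PCR and capillary electrophoresis, with bidirectional fitting against DMSO.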

[10] = ATG_Sox_CIS: Attagene CIS-FACTORIAL HepG2 Assay for human SRY-box transcription factor (SOX) (AID 2282960); details: HepG2 Attagene cis-factorial SOX reporter, mRNA; actives raise or lower the signal
In short: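 Gain- or loss-of-signal endpoint, fitted bidirectionally with DMSO as negative control. Based on reporter mRNA from transfected HepG2 cells harvested 24 h post-treatment and quantified via RT-PCR and capillary electrophoresis.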

[11] = target: Transcription factor Sp1 (Homo sapiens) (UniProt P08047); test: ATG_Sp1_CIS: Attagene CIS-FACTORIAL HepG2 Assay for human Specificity Protein 1 (Sp1) (AID 2282961); details: HepG2 Sp1 cis-reporter transcription, actives raise or lower the signal
Chain of Transcription factor Sp1 (Homo sapiens) (P08047 whole entry, looked up, the tested form may be a part): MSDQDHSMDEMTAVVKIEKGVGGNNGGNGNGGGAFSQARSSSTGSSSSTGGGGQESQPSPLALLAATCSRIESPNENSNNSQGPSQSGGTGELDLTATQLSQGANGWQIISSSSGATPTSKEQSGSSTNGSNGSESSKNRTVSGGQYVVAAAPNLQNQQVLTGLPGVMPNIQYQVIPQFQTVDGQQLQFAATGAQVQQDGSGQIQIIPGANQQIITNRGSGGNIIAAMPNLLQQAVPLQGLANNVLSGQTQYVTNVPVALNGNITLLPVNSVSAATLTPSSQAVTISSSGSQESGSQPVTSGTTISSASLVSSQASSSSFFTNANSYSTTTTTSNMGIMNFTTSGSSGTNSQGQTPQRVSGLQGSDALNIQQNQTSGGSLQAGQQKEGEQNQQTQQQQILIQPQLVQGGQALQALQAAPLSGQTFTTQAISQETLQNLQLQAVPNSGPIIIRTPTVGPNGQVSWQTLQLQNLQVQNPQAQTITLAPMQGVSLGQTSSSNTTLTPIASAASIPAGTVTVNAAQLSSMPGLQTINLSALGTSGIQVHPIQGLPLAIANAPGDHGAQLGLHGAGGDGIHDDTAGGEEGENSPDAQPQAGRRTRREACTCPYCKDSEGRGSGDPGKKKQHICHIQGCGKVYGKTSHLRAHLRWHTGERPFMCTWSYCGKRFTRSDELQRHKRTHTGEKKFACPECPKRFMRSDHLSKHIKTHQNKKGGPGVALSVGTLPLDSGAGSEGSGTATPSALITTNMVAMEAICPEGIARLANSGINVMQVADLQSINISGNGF
In short: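 Endpoint reflects endogenous Sp1 transcriptional activity, not an exogenous fusion protein: HepG2 cells with transfected cis-regulated reporters, 24 h dosing, RT-PCR/capillary electrophoresis mRNA read-out, DMSO-normalised bidirectional fit.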

[12] = ATG_TA_CIS: Attagene CIS-FACTORIAL HepG2 Assay for human TA Basal Promoter (AID 2282964); details: HepG2 Attagene CIS-factorial TA basal promoter reporter; actives raise or lower the signal
In short: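 Cis-factorial format in HepG2: reporters report endogenous factors, not chimeric Gal4 fusions. After 24 h treatment, reporter transcripts were measured by RT-PCR-capillary electrophoresis fluorescence, analysed bidirectionally versus DMSO.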

[13] = ATG_TCF_b_cat_CIS: Attagene CIS-FACTORIAL HepG2 Assay for human T-Cell-Factor with beta-catenin (TCF/b-cat) (AID 2282965); details: HepG2 TCF/beta-catenin cis-reporter transcription, actives raise or lower the signal
In short: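 Using capillary electrophoresis as the read-out, labelled reporter cDNA fragments from transiently transfected HepG2 were sized and quantified. Exposure lasted 24 hours; activity in either direction was referenced to DMSO.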

[14] = ATG_ISRE_CIS: Attagene CIS-FACTORIAL HepG2 Assay for human Interferon Regulatory Factor 1 (IRF1) binding to an Interferon-Stimulated Response Element (ISRE) (AID 2282948); details: HepG2 ISRE cis-reporter (Attagene), mRNA transcription readout; actives raise or lower the signal
In short: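 HepG2 cells transiently transfected with multiplexed cis-promoter reporter units; after 24 h compound exposure, reporter mRNA quantified by RT-PCR, FAM labelling, HpaI digestion and capillary electrophoresis. Bidirectional fit versus DMSO baseline.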

[15] = target: Heat shock factor protein 1 (Homo sapiens) (UniProt Q00613); test: ATG_HSE_CIS: Attagene CIS-FACTORIAL HepG2 Assay for human Heat Shock Transcription Factor 1 (HSE) (AID 2282953); details: HepG2 HSE cis-reporter, Attagene RNA transcription; actives raise or lower the signal
Chain of Heat shock factor protein 1 (Homo sapiens) (Q00613 whole entry, looked up): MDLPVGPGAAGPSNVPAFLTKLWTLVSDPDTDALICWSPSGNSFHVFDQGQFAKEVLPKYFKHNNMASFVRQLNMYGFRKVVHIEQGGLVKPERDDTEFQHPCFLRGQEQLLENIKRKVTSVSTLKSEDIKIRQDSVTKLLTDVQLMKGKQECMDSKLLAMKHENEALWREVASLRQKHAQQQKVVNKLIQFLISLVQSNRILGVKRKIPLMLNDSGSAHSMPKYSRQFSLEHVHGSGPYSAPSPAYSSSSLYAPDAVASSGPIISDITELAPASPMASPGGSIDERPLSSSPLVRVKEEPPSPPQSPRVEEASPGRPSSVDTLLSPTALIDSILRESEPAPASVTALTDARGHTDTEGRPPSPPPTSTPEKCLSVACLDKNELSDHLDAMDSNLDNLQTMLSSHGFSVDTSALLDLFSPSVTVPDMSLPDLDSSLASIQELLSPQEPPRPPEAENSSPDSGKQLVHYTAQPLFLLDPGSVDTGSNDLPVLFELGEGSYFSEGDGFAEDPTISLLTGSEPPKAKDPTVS
In short: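 Reporter mRNA induction in HepG2 is measured 24 h after dosing, using transiently transfected multiplexed cis-regulated reporter units. Signal comes from capillary electrophoresis of labelled RT-PCR products, with DMSO as negative control.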

[16] = ATG_PXRE_CIS: Attagene CIS-FACTORIAL HepG2 Assay for human Pregnane X Receptor Element (PXRE) (AID 2282957); details: HepG2 Attagene CIS-FACTORIAL PXRE reporter, mRNA; actives raise or lower the signal
In short: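 Cells: HepG2, transiently transfected reporter units under cis promoter control. Exposure: 24 h. Detection: reporter mRNA via RT-PCR/CE fluorescence; bidirectional fitting, DMSO-referenced.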

[17] = ATG_SREBP_CIS: Attagene CIS-FACTORIAL HepG2 Assay for human Sterol Regulatory Element Binding (SREBP) (AID 2282962); details: HepG2 Attagene cis-factorial SREBP reporter, mRNA; actives raise or lower the signal
In short: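 HepG2 cells transiently transfected with multiplexed cis-element reporter units report endogenous transcription factor activity. After 24 h of chemical exposure, reporter mRNA was quantified by RT-PCR, 6-FAM labelling, HpaI digestion and capillary electrophoresis; bidirectional fits used DMSO as baseline.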

[18] = target: Signal transducer and activator of transcription 3 (Homo sapiens) (UniProt P40763); test: ATG_STAT3_CIS: Attagene CIS-FACTORIAL HepG2 Assay for human Signal Transducer and Activator of Transcription 3 (STAT3) (AID 2282963); details: HepG2, Attagene cis-factorial STAT3 reporter transcription; actives raise or lower the signal
Chain of Signal transducer and activator of transcription 3 (Homo sapiens) (P40763 whole entry, looked up): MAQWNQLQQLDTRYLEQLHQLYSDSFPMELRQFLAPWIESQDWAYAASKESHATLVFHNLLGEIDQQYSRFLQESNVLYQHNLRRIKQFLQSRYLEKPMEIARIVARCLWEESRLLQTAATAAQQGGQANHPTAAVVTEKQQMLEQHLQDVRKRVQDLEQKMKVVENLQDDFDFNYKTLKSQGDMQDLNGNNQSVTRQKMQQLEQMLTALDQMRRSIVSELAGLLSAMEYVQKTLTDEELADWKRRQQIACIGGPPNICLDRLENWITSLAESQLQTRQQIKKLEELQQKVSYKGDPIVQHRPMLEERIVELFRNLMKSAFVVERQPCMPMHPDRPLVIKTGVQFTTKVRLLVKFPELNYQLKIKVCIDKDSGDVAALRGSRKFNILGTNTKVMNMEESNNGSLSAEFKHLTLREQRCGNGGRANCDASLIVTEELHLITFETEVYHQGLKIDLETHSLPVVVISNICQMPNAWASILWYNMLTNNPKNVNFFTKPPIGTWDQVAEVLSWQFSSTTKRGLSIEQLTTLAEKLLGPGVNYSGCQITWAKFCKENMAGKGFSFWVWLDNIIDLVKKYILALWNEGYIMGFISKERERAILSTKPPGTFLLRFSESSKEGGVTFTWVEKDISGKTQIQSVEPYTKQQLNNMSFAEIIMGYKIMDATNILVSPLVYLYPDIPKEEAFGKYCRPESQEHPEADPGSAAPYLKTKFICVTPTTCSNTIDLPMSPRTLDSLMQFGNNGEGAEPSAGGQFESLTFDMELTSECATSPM
In short: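 HepG2 cells transiently transfected with cis-element-driven multiple reporter transcription units; after 24 h chemical exposure, reporter mRNA measured by RT-PCR, 6-FAM primer-extension labelling, HpaI digestion and capillary electrophoresis. Bidirectional fitting versus DMSO baseline.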

Measured: AC50

CCCCCCCCCCCCCCCCCC(=O)OCC(CC)CCCC (stereo not drawn)
not listed: [14] | [15] | [16] | [17] | [18]
inactive: all other assays above

CCCCNC(=O)NS(=O)(=O)c1ccc(N)cc1
not listed: [4] | [9] | [12]
inactive: all other assays above

Cc1ccc(S)cc1
active: [14] 35.3 µM | [4] 100 µM | [13] 24.4 µM
not listed: [15]
inactive: all other assays above

C=C(C)C(=O)O[C@H]1C[C@@H]2CC[C@@]1(C)C2(C)C
active: [3] 73.3 µM | [16] 26.5 µM | [8] 75.3 µM | [17] 175 µM | [13] 138 µM
not listed: [6] | [15]
inactive: all other assays above

O=S(=O)(O)NC1CCCCC1
not listed: [3] | [4] | [8] | [9] | [15]
inactive: all other assays above

O=C(O)COCCN1CCN(C(c2ccccc2)c2ccc(Cl)cc2)CC1 (stereo not drawn)
not listed: [1] | [3] | [4] | [15]
inactive: all other assays above

CCC(=O)OCCC(C)CCC=C(C)C (stereo not drawn)
active: [16] 41.1 µM
not listed: [1] | [4]
inactive: all other assays above

CC(C)=CCCC(C)=CCCC(C)=CCO
active: [16] 4.26 µM | [17] 41.4 µM
not listed: [3] | [15] | [18]
inactive: all other assays above

CCCC[n+]1ccccc1
not listed: [6] | [8] | [15] | [16]
inactive: all other assays above
